From PubChem BioAssay
The source made the active and inactive calls. Unless noted, no rule for the calls is given here.

Columns and labels:
[1] = compound effects on lung adenocarcinoma cell viability – A549, calcein-AM fluorescence, 48 h, basal, profiling panel (AID 1162); settings: higher = more signal; also: test concentration not given here
[2] = compound effects on differentiated 3T3-L1 adipocyte viability – cell-based, 3T3-L1 adipocytes, calcein-AM fluorescence, 48 h, basal, profiling panel (AID 1163); settings: 3T3-L1 adipocytes viability, higher = more signal; also: test concentration not given here
[3] = compound effects on hepatocellular carcinoma cell viability – HepG2, calcein-AM fluorescence, 48 h, basal, profiling panel (AID 1164); settings: higher = more signal; also: test concentration not given here
[4] = compound effects on multiple myeloma cell viability – MM1S, calcein-AM fluorescence, 48 h, basal, profiling panel (AID 1165); settings: higher = more signal;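 also: viability of MM1S multiple myeloma cells under basal unstimulated conditions; test concentration not given here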
[5] = calcein-AM signal in unstimulated myeloma cells – cell-based, calcein-AM fluorescence, 48 h, PK04 Diversity Set, profiling panel (AID 1166); settings: RPMI8226 myeloma viability, higher = more signal;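 also: cells grown under basal conditions without added stimulus; test concentration not given here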
[6] = JC-1 mitochondrial signal, unstimulated HepG2 cells – cell-based, JC-1 fluorescence, 24 h, 100 nL compound, profiling panel (AID 1167); settings: HepG2 mitochondrial potential, higher = more signal; also: test concentration not given here
[7] = JC-1 mitochondrial signal, unstimulated adipocytes – cell-based, JC-1 fluorescence, 3T3-L1 adipocytes, 24 h, 100 nL compound, profiling panel (AID 1168); settings: JC-1 mitochondrial fluorescence, higher = more signal, called active from +8 up or from −8 down; also: test concentration not given here
[8] = JC-1 mitochondrial signal, unstimulated myeloma cells – cell-based, JC-1 fluorescence, RPMI8226, 24 h, 100 nL compound, profiling panel (AID 1169); settings: JC-1 mitochondrial potential fluorescence, higher = more signal; also: test concentration not given here
[9] = JC-1 mitochondrial signal, unstimulated MM1S myeloma – cell-based, JC-1 fluorescence, 24 h, 100 nL compound, profiling panel (AID 1170); settings: MM1S mitochondrial potential, higher = more signal; also: test concentration not given here
[10] = resazurin metabolic signal in A549 cells – cell-based, resazurin fluorescence, 24 h, PK04 Diversity Set, profiling panel (AID 1171); settings: A549 viability, higher = more signal, called active from +8 up or from −8 down; also: test concentration not given here
[11] = resazurin metabolic signal in HepG2 cells – cell-based, resazurin fluorescence, 24 h, PK04 Diversity Set, profiling panel (AID 1172); settings: HepG2 viability, higher = more signal; also: test concentration not given here
[12] = budding yeast growth changes without added modifier – OD600, strain BY4716, 24 h, basal condition, primary screen (AID 1173); settings: S. cerevisiae BY4716 growth, OD600, 24 h; higher = more signal, called active from +8 up or from −8 down
[13] = viability profiling in MM1S myeloma cells – cell-based, resazurin fluorescence, basal, 24 h, PK04 Diversity Set, profiling panel (AID 1174); settings: higher = more signal, called active from +8 up or from −8 down; also: test concentration not given here
[14] = target: Dihydroorotate dehydrogenase (quinone), mitochondrial (Plasmodium falciparum (isolate 3D7)) (UniProt Q08210); assay: inhibition of P. falciparum DHODH – biochemical, C-terminal His tag, absorbance 600 nm, primary screen (AID 1175); settings: PfDHODH enzyme, DCIP absorbance 600 nm; higher = more signal, called active from +8 up or from −8 down;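 also: recombinant parasite enzyme with a five histidine tag at its C terminus; test concentration not given here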
Chain of Dihydroorotate dehydrogenase (quinone), mitochondrial (Plasmodium falciparum (isolate 3D7)) (Q08210 whole entry, looked up): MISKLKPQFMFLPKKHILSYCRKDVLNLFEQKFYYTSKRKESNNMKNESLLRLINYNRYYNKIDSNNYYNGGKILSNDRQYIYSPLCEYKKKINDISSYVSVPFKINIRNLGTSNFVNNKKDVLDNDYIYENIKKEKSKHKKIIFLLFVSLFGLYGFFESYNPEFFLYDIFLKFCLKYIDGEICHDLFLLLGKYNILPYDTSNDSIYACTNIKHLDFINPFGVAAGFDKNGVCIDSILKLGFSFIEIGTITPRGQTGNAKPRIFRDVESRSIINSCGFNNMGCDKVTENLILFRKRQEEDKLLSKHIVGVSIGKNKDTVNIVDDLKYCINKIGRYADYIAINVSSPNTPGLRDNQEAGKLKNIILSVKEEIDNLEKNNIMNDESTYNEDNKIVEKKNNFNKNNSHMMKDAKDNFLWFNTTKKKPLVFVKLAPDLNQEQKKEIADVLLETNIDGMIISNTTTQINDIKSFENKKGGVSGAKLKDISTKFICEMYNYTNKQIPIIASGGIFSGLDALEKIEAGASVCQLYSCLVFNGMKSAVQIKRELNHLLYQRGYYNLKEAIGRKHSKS

[15] = inhibition of PAO1 biofilm formation – strain PAO1, LB-PBS medium, absorbance 600 nm, primary screen (AID 1176); also: test concentration not given here; settings: P. aeruginosa PAO1 growth/biofilm, A600, 12 h; higher = more signal
[16] = growth modulation of vineyard yeast isolate – strain RM11-1a, OD600, basal, 24 h, primary screen (AID 1177);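 also: cultures grown under basal conditions with no added stressor; test concentration not given here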; settings: S. cerevisiae RM11-1a growth, OD600, 24 h; higher = more signal, called active from +8 up or from −8 down
[17] = growth of efflux-deficient E. coli DRC39 – strain DRC39, OD650, 24 h, E. coli filamentation inducers, primary screen (AID 1178);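 also: growth measured as culture turbidity by optical density at 650 nm; test concentration not given here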; settings: E. coli DRC39 acrAB, higher = more signal, called active from +8 up or from −8 down
[18] = growth of efflux-deficient E. coli DRC39 – strain DRC39, OD650, 48 h, E. coli filamentation inducers, primary screen (AID 1179);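 also: screen aims at cell division blockers that make cells filament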; settings: E. coli DRC39 delta-acrAB growth, higher = more signal, called active from +8 up or from −8 down
[19] = viability profiling in RPMI8226 myeloma cells – cell-based, resazurin fluorescence, basal, 24 h, PK04 Diversity Set, profiling panel (AID 1180); settings: higher = more signal;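 also: RPMI8826 multiple myeloma cell line at 5000 cells per well; test concentration not given here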
[20] = target: E3 ubiquitin-protein ligase XIAP (Homo sapiens) (UniProt P98170); assay: small molecules binding XIAP protein – biophysical, small-molecule microarray, fluorescence 635 nm, primary screen (AID 1181); settings: higher = more signal;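 also: score merges 667 nm emission and signal to noise over triplicate slides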
Chain of E3 ubiquitin-protein ligase XIAP (Homo sapiens) (P98170 whole entry, looked up): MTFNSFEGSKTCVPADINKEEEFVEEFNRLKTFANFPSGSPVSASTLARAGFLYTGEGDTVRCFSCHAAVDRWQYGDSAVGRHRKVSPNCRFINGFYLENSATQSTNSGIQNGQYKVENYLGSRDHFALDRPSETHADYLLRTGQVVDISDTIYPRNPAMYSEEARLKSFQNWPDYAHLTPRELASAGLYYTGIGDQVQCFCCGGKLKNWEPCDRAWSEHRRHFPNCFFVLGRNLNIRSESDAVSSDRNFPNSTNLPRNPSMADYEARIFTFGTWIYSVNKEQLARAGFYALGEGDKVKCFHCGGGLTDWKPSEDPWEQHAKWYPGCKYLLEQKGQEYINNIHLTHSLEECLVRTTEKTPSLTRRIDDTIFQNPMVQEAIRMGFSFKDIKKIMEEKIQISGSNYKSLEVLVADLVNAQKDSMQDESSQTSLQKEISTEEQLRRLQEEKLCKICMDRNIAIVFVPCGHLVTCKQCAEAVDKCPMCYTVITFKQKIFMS

Row | SMILES | z-score [1] | z-score [2] | z-score [3] | z-score [4] | z-score [5] | z-score [6] | z-score [7] | z-score [8] | z-score [9] | z-score [10] | z-score [11] | z-score [12] | z-score [13] | composite z-score [14] | z-score [15] | z-score [16] | z-score [17] | z-score [18] | z-score [19] | composite z-score [20]
1 | COC(=O)[C@@]1(Cc2ccc(OC)cc2)[C@H]2c3cc(C(=O)N(C)C)n(Cc4ccc(C)o4)c3C[C@H]2CN1C(=O)c1ccccc1 | 0.774 | -0.0339 | 0.81 | -1.92 | -0.744 | 4.47 | -0.263 (inactive) | -0.939 | -3.01 | -0.21 (inactive) | -0.239 | 0.256 (inactive) | -3.45 (inactive) | 0.376 (inactive) | -0.719 (inactive) | 1.54 (inactive) | 0.502 (inactive) | -0.0131 (inactive) | -4.83 | 0.072
2 | O=C1OCCC=C[C@H]2OC34C=CCN(Cn5nnc6ccccc65)C(=O)[C@H]3N(CCCO)C(=O)[C@@H]4C12 (stereo not given in full) | 0.213 | 1.03 | -1.1 | 0.114 | -1.04 | -0.746 | 0.147 (inactive) | 0.057 | 0.251 | -0.618 (inactive) | -0.614 | -0.63 (inactive) | 0.157 (inactive) | -0.535 (inactive) | -0.441 (inactive) | 0.227 (inactive) | -1.13 (inactive) | -0.951 (inactive) | -0.997 | -0.0351
3 | COCCOC(=O)N1C(=O)[C@@]2(c3cc(C#CCCO)ccc31)[C@H](c1ccc(OCCO)cc1)N1[C@H](c3ccccc3)[C@H](c3ccccc3)OC(=O)[C@H]1[C@@H]2C(=O)Nc1nc2ccccc2s1 | -0.255 | 0.561 | 0.779 | -0.981 | -0.0413 | -3.68 | -1.38 (inactive) | -0.78 | -1.81 | -0.5 (inactive) | 0.32 | 1.9 (inactive) | -0.344 (inactive) | -0.719 (inactive) | 1.56 (inactive) | 2.38 (inactive) | -0.0627 (inactive) | 0.0759 (inactive) | -0.687 | -0.124
4 | [N-]=[N+]=Nc1ccccc1C[C@]1(C(=O)NCC(O)CO)COC(c2ccc(OCCCO)cc2)=N1 (stereo not given in full) | 0.67 | 1.11 | 0.409 | 0.195 | -0.0237 | 0.244 | -0.257 (inactive) | -0.847 | 0.639 | 0.837 (inactive) | 0.586 | -0.226 (inactive) | 0.303 (inactive) | 1 (inactive) | 1.19 (inactive) | 1.73 (inactive) | 0.87 (inactive) | -0.155 (inactive) | 0.747 | 0.0449
5 | [N-]=[N+]=NCc1ccccc1C[C@@]1(C(N)=O)N=C(c2ccc(OCCCO)cc2)O[C@@H]1c1ccccc1 | -0.914 | 0.0779 | -1.94 | -3.04 | -2.88 | -0.864 | -0.262 (inactive) | -1.22 | -0.301 | -1.08 (inactive) | 0.0565 | -0.165 (inactive) | -1.22 (inactive) | -0.239 (inactive) | 0.563 (inactive) | 0.115 (inactive) | 0.0937 (inactive) | -1.12 (inactive) | -1.37 | -0.11
